Source: PubChem BioAssay (NCI)
The panel holds about 83,000 compounds, 20% with a hit somewhere; the sample as a whole holds those more often.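 Compound tested at a single concentration for 48 hours in 96-well plates; a percent growth value below 10 was scored as active.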 Unmarked numbers belong to inactive results. The source made the active and inactive calls.

Assays:
Test in all cases: NCI-60 one-dose screen, 48 h (100 = growth as untreated, 0 = no growth, -100 = all killed)
Details in all cases: 10 µM unless noted
NCI-H23 lung = system: NCI-H23 lung
NCI-H226 lung = system: NCI-H226 lung
NCI-H322M lung = system: NCI-H322M lung
HOP-62 NSCLC = system: HOP-62 NSCLC
NCI-H460 lung = system: NCI-H460 lung
HOP-92 NSCLC = system: HOP-92 NSCLC
NCI-H522 lung = system: NCI-H522 lung
A549/ATCC NSCLC = system: A549/ATCC NSCLC
786-0 renal = system: 786-0 renal
COLO 205 colon = system: COLO 205 colon
DU-145 prostate = system: DU-145 prostate
K-562 leukemia = system: K-562 leukemia
MALME-3M melanoma = system: MALME-3M melanoma
MDA-MB-231 breast = system: MDA-MB-231 breast
RXF 393 renal = system: RXF 393 renal
SF-268 CNS = system: SF-268 CNS
SF-295 CNS = system: SF-295 CNS
SF-539 CNS = system: SF-539 CNS
UACC-257 melanoma = system: UACC-257 melanoma
M14 melanoma = system: M14 melanoma

| SMILES | growth (NCI-H23 lung) | growth (NCI-H226 lung) | growth (NCI-H322M lung) | growth (HOP-62 NSCLC) | growth (NCI-H460 lung) | growth (HOP-92 NSCLC) | growth (NCI-H522 lung) | growth (A549/ATCC NSCLC) | growth (786-0 renal) | growth (COLO 205 colon) | growth (DU-145 prostate) | growth (K-562 leukemia) | growth (MALME-3M melanoma) | growth (MDA-MB-231 breast) | growth (RXF 393 renal) | growth (SF-268 CNS) | growth (SF-295 CNS) | growth (SF-539 CNS) | growth (UACC-257 melanoma) | growth (M14 melanoma) |
| --- | --- | --- | --- | --- | --- | --- | --- | --- | --- | --- | --- | --- | --- | --- | --- | --- | --- | --- | --- | --- |
| c1cnc2c(-c3nc4ccc5[nH]ncc5c4c4c3CCCC4)c[nH]c2c1 | 22.4% | 42.6% | 21.3% | 15% | 7.48% (active) | 40.6% | -23.3% (active) | 16.6% | 32.5% | 26.7% | 27.7% | 21% | 63.8% | 30.7% | 42.7% | 40.4% | 32.1% | 42.9% | 98.3% | 59% |
| CNC(=O)c1ccccc1Oc1nc(Nc2cc(OC)c(OC)c(OC)c2)ncc1Br | 55.2% | 21.8% | 58.5% | 49.7% | 43.9% | 60.6% | 53.9% | 46.4% | 48.9% | -12.6% (active) | 58.1% | 77.2% | 82.3% | 75.4% | 40.3% | 59.3% | 53% | 71.1% | 77% | 47.7% |
| NC(=O)C(=O)c1ccccc1NC=O | 92.1% | 97.3% | 95.3% | 86.9% | 103% | 83.2% | 88.9% | 99.7% | 110% | 118% | 106% | 92.3% | 96.8% | 97.7% | 110% | 97.2% | 104% | 102% | 98.7% | 92.7% |
| Clc1cc(Cl)c(Cl)c(-c2nnc(SCc3ccncc3Br)o2)c1 | 87.7% | 98% | 102% | 82.5% | 95.9% | 84.4% | 83.8% | 153% | 93.7% | 110% | 99.9% | 69.5% | 100% | 93.3% | 128% | 97.8% | 95.2% | 90.9% | 103% | 97.9% |
| N#CC1=C(N)Oc2c(sc3c(Br)cccc23)C1c1ccc(Cl)cc1 (stereo not given) | 17.2% | 39.7% | 36.1% | 14.3% | 8.2% (active) | 35.6% | -26.8% (active) | 1.31% (active) | 5.59% (active) | -42.2% (active) | 20% | 7.37% (active) | 50.4% | 9.21% (active) | -18% (active) | 20.2% | 6.9% (active) | -38.2% (active) | 64% | 1.7% (active) |
| COc1ccc(/C=C/C(=O)c2ccc(Nc3ccnc4cc(Cl)ccc34)cc2)cc1 | 76.2% | 123% | 131% | 72.3% | 101% | 37.9% | 73.3% | 103% | 72.8% | 117% | 103% | 45% | 142% | 80.7% | 13.5% | 100% | 77.4% | 86.8% | 102% | 87.8% |
| N=C(N)c1ccc(-c2ccc(-c3ccc(Cl)cc3Cl)s2)cc1 | 56.5% | 77.9% | 13.9% | 34.1% | -66.3% (active) | 75.2% | -28.6% (active) | -30.2% (active) | -18% (active) | -31.6% (active) | -24.7% (active) | -7.11% (active) | 73.9% | -38% (active) | 87.3% | 42.4% | -30.6% (active) | -28.9% (active) | 88% | 41.5% |
| N#C/C(=C\c1c(-c2ccccc2)[nH]c2ccccc12)C(N)=O | 85.4% | 95.1% | 104% | 87.4% | 92.2% | 65.1% | 83.3% | 89.5% | 98.7% | 92.8% | 108% | 24% | 93% | 71.6% | 122% | 97.3% | 99.7% | 71% | 105% | 68.9% |
| CN1CCN(C(=O)c2ccc(NC(=O)c3cc4c(nn3)NCCN4Cc3cc(Cl)ccc3Cl)cc2)CC1 | 74.3% | 36.8% | 95.8% | 82.3% | 53.4% | 67.2% | 36.1% | 55.2% | 75.2% | 71.1% | 88.2% | 6.45% (active) | 73.8% | 82.2% | 64.2% | 58.9% | 67.6% | 52.3% | 101% | 72.6% |
| CCOC(=O)C1=C(C)NC(=O)NC1c1c(Cl)n(CCCl)c2ccccc12 (stereo not given) | 92.5% | 92% | 92.6% | 90.8% | 98.9% | 42.9% | 90% | 95.4% | 92.9% | 117% | 107% | 99.3% | 94.4% | 105% | 98.1% | 88% | 95.3% | 97.2% | 92.7% | 98.2% |
| Clc1ccc(/C=N\N=C\c2ccc(Cl)c(Cl)c2)cc1Cl | 84.9% | 104% | 102% | 95.8% | 47.1% | 88.6% | 77.4% | 87.2% | 97.3% | 90.8% | 3.88% (active) | 88.8% | 125% | 80.6% | 79.3% | 91.9% | 81.1% | 102% | 106% | 88.6% |
| Nc1n[nH]c2cccc(C#Cc3cccc(C(=O)Nc4cc(C(F)(F)F)cc(C(F)(F)F)c4)c3)c12 | 73.8% | 42.7% | 96.7% | 93.8% | 76.5% | 36.9% | 35.1% | 80.4% | 103% | 81% | 91.5% | 4.87% (active) | 53.4% | 51.9% | 50.5% | 68.8% | 77.9% | 53.3% | 71.6% | 34.1% |
| CCC(=C(c1ccc(OCCN2CCCCC2)cc1)c1ccc(OCCN2CCCCC2)cc1)c1ccc(Cl)cc1 | -81% (active) | -66.4% (active) | -99% (active) | -73.7% (active) | -80.5% (active) | -83.6% (active) | -69.7% (active) | -72.2% (active) | -88.8% (active) | -66.3% (active) | -89.8% (active) | -37% (active) | -83.4% (active) | -90.1% (active) | -81.4% (active) | -72.1% (active) | -89.7% (active) | -97.3% (active) | -76.9% (active) | -83.1% (active) |
| CNC(=O)c1[nH]cc(-c2ccc(OC)cc2)c1-c1cc(OC)c2c(c1OC)OCO2 | 97.6% | 97.8% | 96.2% | 85.3% | 105% | 89.6% | 101% | 99.1% | 96.7% | 118% | 110% | 105% | 95% | 100% | 97.5% | 101% | 97.6% | 103% | 104% | 101% |
| CCC(C)N(CCNc1cc(OC)cc2cccnc12)CC(C)C (stereo not given) | 86.5% | 92.7% | 95.2% | 107% | 98% | 105% | 82.8% | 102% | 117% | 96.6% | 112% | 83.1% | 119% | 87.8% | 122% | 96.4% | 110% | 115% | 99.8% | 110% |
